The source made the active and inactive calls.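 The calls were made as follows, unless noted: active = z-score of at least 1.8 in each of two replicates, scored against plate mean and spread of sample wells; inactive = the rest.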
Tests used:
[1] = MELAS cybrid and Rieske KO viability enhancers – cell-based, MELAS cybrids, Rieske KO mouse fibroblasts, CellTiter-Glo, primary screen (AID 1508586;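 active = mean z-score across replicates of 1.96 or higher in either the MELAS or the Rieske mutant cell line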;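 also: test concentration not given here; z relative to plate mean and SD of compound and empty wells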); settings: low glucose
[2] = galactose survival enhancers in mitochondrial complex I cybrids – cell-based, galactose medium, ATP luminescence, primary screen (AID 1645843); settings: complex I mutant cybrid cells, 72 h, stronger effect = higher value;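 also: positive z means more ATP and so rescue of galactose-driven cybrid death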
[3] = MELAS cybrid survival, CellTiter-Glo 48 h, stronger effect = higher value
[4] = Rieske KO mouse fibroblast survival, CellTiter-Glo 72 h

Row | SMILES | z-score [1, 3] | z-score [1, 4] | z-score [2]
1 | COCCN1C(=O)N(C(C)C)C(=O)C12CCN(Cc1c(F)cccc1Cl)CC2 | -0.424 (inactive) | -0.375 | 2.07 (inactive)
2 | O=C(NCCn1ccnc1)c1cc(NCC2CC2)cc(S(=O)(=O)N2CCCC2)c1 | -0.151 (inactive) | 0.62 | 1.69 (inactive)
3 | CCC(CC)CNc1cc(C(=O)NCCN(C)C)cc(S(=O)(=O)Nc2ccc(OC)cc2)c1 | -0.364 (inactive) | 0.972 | -1.11 (inactive)
4 | Cc1c(CN2CCc3c(c(C(=O)NC4CCCC4)nn3CC(C)C)C2)c(=O)n(-c2ccccc2)n1C | -0.389 (inactive) | -0.276 | 0.17 (inactive)
5 | COc1ccc(CN2CC(OCc3cccnc3)CN(C(=O)C3=NN(C)C(=O)CC3)CC2=O)cc1 (centres undefined) | -0.43 (inactive) | -0.34 | 1.23 (inactive)
6 | COc1cc(CN2CCc3c(cc(-c4cccc(F)c4)c(=O)n3CCn3ccc(C)n3)C2)ccc1O | 0.37 (inactive) | 0.944 | -0.15 (inactive)
7 | CC(C)CN1C[C@@H](CN2CCOCC2)C[C@@H](C(=O)N2CCCC2)C1 | -0.0982 (inactive) | -0.607 | -0.485 (inactive)
8 | Cc1ncsc1CCn1nc(C(=O)NC2CC2)c2c1CCN(C(=O)C1Cc3ccccc3O1)C2 (centres undefined) | -0.25 | 4.81 | -0.18 (inactive)
9 | COC(=O)c1c(NC(=O)CCc2ccccc2)c2cc(NC(C)C(C)(C)O)cnc2n1C (centres undefined) | -1.19 (inactive) | -0.398 | -0.305 (inactive)
10 | CNS(=O)(=O)c1cc(NCc2cc3ccccc3s2)cc(C(=O)Nc2ccc(OC)cc2)c1 | 0.562 (inactive) | 0.602 | 2.26 (inactive)
11 | CC(C)[C@@H]1NC(=O)[C@@H]2C[C@H](NC(=O)OCc3ccccc3)CN2C1=O | -0.138 (inactive) | -0.152 | -1.16 (inactive)
12 | COCc1ccc(CN2CCC3(CC2)C(=O)N(C2Cc4ccccc4C2)C(=O)N3CC(C)C)o1 | -0.309 (inactive) | -0.702 | 1.99 (active)
13 | COCC(=O)Nc1c(C(=O)OC)n(C)c2ncc(NCc3cnn(C)c3C)cc12 | -0.241 (inactive) | -0.209 | -0.64 (inactive)
14 | CC1=C(CCN2CCC3(CC2)C(=O)N(C(C)C)C(=O)N3C)C(C)(C)CCC1 | -0.0598 (inactive) | -0.31 | 1.89 (inactive)
15 | CCCCc1ncc(CN2CCc3c(cc(-c4ccncc4)c(=O)n3C/C=C/c3ccccc3)C2)[nH]1 | -0.405 (inactive) | -0.0119 | -0.41 (inactive)
16 | C=CCn1nc(C(=O)N2CCCC2)c2c1CCC(NCc1ccccc1OC(F)(F)F)C2 (centres undefined) | 0.124 (inactive) | 0.327 | -0.3 (inactive)
17 | CN1CCN(S(=O)(=O)c2cc(C(=O)NCCc3ccccn3)cc(-c3ccccc3)c2)CC1 | -0.308 (inactive) | -0.279 | -0.695 (inactive)
18 | COc1ccc(CN2C(=O)N(C)C3(CCN(Cc4cccn4-c4ccccn4)CC3)C2=O)cc1 | -0.452 (inactive) | -0.368 | 0.16 (inactive)
19 | Cn1nc(C(=O)N2CCCCC2)c2c1CCC(NCC1(c3ccccc3)CCOCC1)C2 (centres undefined) | 0.135 (inactive) | 0.153 | -0.59 (inactive)
20 | CC(C)C[C@H]1NC(=O)[C@H]2CN(C(=O)OCc3ccccc3)CCN2C1=O | -0.0626 (inactive) | -0.118 | -0.205 (inactive)

Row | SMILES | z-score [1, 3] | z-score [1, 4] | z-score [2]
21 | Cc1cc(-c2cc3c(n(C)c2=O)CCN(Cc2ccc(Sc4nncn4C)o2)C3)ccc1F | -0.56 (inactive) | -0.369 | 0.445 (inactive)
22 | C=CCn1nc(C(=O)N2CCCCCC2)c2c1CCC(NCc1cc(-c3ccccc3)on1)C2 (centres undefined) | -0.0315 (inactive) | 0.236 | -1.62 (inactive)
23 | CCCn1nc(C(=O)N2CCCCC2)c2c1CCC(NCc1cccnc1)C2 (centres undefined) | -0.0243 (inactive) | -0.185 | -1.06 (inactive)
24 | CCN1CCCC1CNC(=O)c1nn(CCOC)c2c1CN(Cc1c(C)nc3sccn13)CC2 (centres undefined) | 0.286 (inactive) | -0.16 | -0.87 (inactive)
25 | COc1ccccc1C(=O)N1CCN2C(=O)[C@@H]3CSCN3C(=O)[C@H]2C1 | -0.216 (inactive) | 0.475 | -0.395 (inactive)
26 | O=C(C1COc2ccccc2C1)N1CC(=O)N(C2CCCCC2)CC(OCc2ccccn2)C1 (centres undefined) | 0.04 (inactive) | -1.17 | 2.08 (inactive)
27 | Cc1ccc2c(-c3cc4c(n(CC5CC5)c3=O)CCN(C(=O)c3ccc5c(c3)OCO5)C4)cccc2n1 | 2.47 (active) | 3.71 | -0.54 (inactive)
28 | O=C(NCCn1cncn1)c1cc(-c2ccccc2)cc(S(=O)(=O)N2CCSCC2)c1 | -0.182 (inactive) | 0.272 | 1.56 (inactive)
29 | O=c1c(-c2ccccc2Cl)cc2c(n1Cc1ccncc1)CCN(Cc1ccnc3ccccc13)C2 | -0.09 (inactive) | -0.0903 | 0.915 (inactive)
30 | CCn1nc(C(=O)N2CCCCC2)c2c1CCC(NCc1ccc3c(c1)OCO3)C2 (centres undefined) | -0.251 (inactive) | 0.426 | -1.14 (inactive)
31 | CC1=C(C(=O)N2CC(=O)N(CC(C)C)CC(OCc3ccccc3)C2)OCCO1 (centres undefined) | 0.636 (inactive) | -0.606 | 0.39 (inactive)
32 | CCc1cc(C(=O)N2CC(=O)N(Cc3ccc(OC)cc3)CC(OCc3ccncc3)C2)n(C)n1 (centres undefined) | -0.128 (inactive) | -0.65 | 0.77 (inactive)
33 | COc1ccc(-c2cc3c(n(C)c2=O)CCN(C2CCSC2)C3)c2ccc(C)nc12 (centres undefined) | -0.852 (inactive) | -0.332 | 1.09 (inactive)
34 | CCOC(=O)c1nn(CCc2ccc(OC)cc2)c2c1CN(Cc1cccn1-c1ccccn1)CC2 | -0.341 (inactive) | 0.052 | -1.34 (inactive)
35 | CCc1nc(Cn2c3c(cc(-c4ccccc4C)c2=O)CN(Cc2ccc(O)c(Cl)c2)CC3)no1 | -0.286 (inactive) | -0.271 | 0.44 (inactive)
36 | CC(C)[C@@H]1NC(=O)[C@@H]2C[C@H](NC(=O)c3cc(C(C)(C)C)nn3C)CN2C1=O | 0.0639 (inactive) | 0.0296 | -0.355 (inactive)
37 | CC(C)N1CCN(C(=O)c2cc(-c3ccccc3)cc(S(=O)(=O)N3CCSCC3)c2)CC1 | -0.246 (inactive) | -0.306 | 1.2 (inactive)
38 | C=CCn1nc(C(=O)N2CCSCC2)c2c1CCC(N1CCOc3ccc(Cl)cc3C1)C2 (centres undefined) | -0.526 (inactive) | -0.713 | 0.51 (inactive)
39 | Cn1ccnc1CN1C[C@@H](CN2CCOCC2)C[C@@H](C(=O)N2CCCC2)C1 | 0.188 (inactive) | 0.125 | -0.64 (inactive)
40 | CCn1nc(C(=O)N2CCCC2)c2c1CCC(N1CCN(c3ccccc3OC)CC1)C2 (centres undefined) | -0.423 (inactive) | -0.558 | -0.48 (inactive)

Row | SMILES | z-score [1, 3] | z-score [1, 4] | z-score [2]
41 | CCOC(=O)c1nn(CC)c2c1CN(C(=O)Cn1nc(-c3ccccc3)c3ccccc3c1=O)CC2 | -0.0607 (inactive) | 0.472 | 0.925 (inactive)
42 | Cc1cc(-c2cc3c(n(Cc4cccnc4)c2=O)CCN(C(=O)C2Cc4ccccc4O2)C3)ccc1F (centres undefined) | -0.406 (inactive) | 1.95 | -0.785 (inactive)
43 | NCCCC[C@@H]1NC(=O)[C@@H]2C[C@H](NC(=O)c3sccc3Cl)CN2C1=O | -0.4 (inactive) | -0.67 | -0.915 (inactive)
44 | CCOC(=O)c1nn(Cc2ccc(OC)cc2)c2c1CN(C(=O)CSc1ncccn1)CC2 | -0.668 (inactive) | -0.456 | 0.665 (inactive)
45 | CC(C)CN1CC(OCc2cccc(F)c2)CN(Cc2cccn2-c2ncccn2)CC1=O (centres undefined) | -0.291 (inactive) | -0.624 | 0.085 (inactive)
46 | COCC(=O)Nc1c(C(=O)OC)n(CCC(C)C)c2ncc(NC(C)CCn3cccn3)cc12 (centres undefined) | 0.765 | 4.41 | -0.21 (inactive)
47 | C=CCn1nc(C(=O)N2CCOCC2)c2c1CCC(NCc1ccc(Cl)s1)C2 (centres undefined) | -0.625 (inactive) | -0.989 | 0.86 (inactive)
48 | CC[C@@H]1NC(=O)[C@H]2CN(CCC(C)C)CCN2C1=O | 0.225 (inactive) | 0.0851 | -0.555 (inactive)
49 | Cc1ccc(CNC(=O)c2nn(C)c3c2CC(NC2CCN(Cc4ccccc4)CC2)CC3)o1 (centres undefined) | 0.347 (inactive) | 0.979 | -1.23 (inactive)
50 | Cc1ccc(-c2cc(C(=O)N(C)CCc3cnn(C)c3)cc(S(=O)(=O)N3CCOCC3)c2)s1 | -0.0954 (inactive) | -0.0313 | 0.925 (inactive)
51 | O=C(Cn1cnnn1)N1CC(=O)N(C2CCCCC2)CC(OCc2ccccc2)C1 (centres undefined) | -0.326 (inactive) | 0.527 | 0.21 (inactive)
52 | COc1ccc(CCn2nc(C(=O)N(C)C)c3c2CCN(C(=O)c2csc4c2CCCC4)C3)cc1 | -0.0604 (inactive) | -0.104 | 1.47 (inactive)
53 | Cc1ccnn1CCC(=O)N1CC(=O)N(CC(C)C)CC(OCc2ccccn2)C1 (centres undefined) | -0.157 (inactive) | -0.668 | 0.98 (inactive)
54 | Cn1nc(C(=O)N2CCCCCC2)c2c1CCC(NCc1ccc(C(F)(F)F)cc1)C2 (centres undefined) | -0.174 (inactive) | -0.22 | 1.12 (inactive)
55 | COc1ccccc1CNC1CCc2c(c(C(=O)N3CCc4ccccc4C3)nn2C)C1 (centres undefined) | -0.107 (inactive) | -0.0135 | 0.07 (inactive)
56 | COc1cccc(COC2CN(Cc3ccccn3)C(=O)CN(C(=O)c3ccc(C)s3)C2)c1 (centres undefined) | -0.406 (inactive) | 0.0344 | 0.91 (inactive)
57 | CC1=C(C(=O)N2CCc3c(c(C(=O)NCc4nccs4)nn3Cc3ccccc3)C2)OCCO1 | -0.132 (inactive) | 0.241 | 0.605 (inactive)
58 | COCCCNC(=O)c1nn(C)c2c1CN(C(=O)Cc1c(C)[nH]c3c(F)cccc13)CC2 | -0.326 (inactive) | -0.829 | 0.99 (inactive)
